# Experimental data reported in ChEMBL document CHEMBL1961873, “Compounds: GSK PKIS; Assays: Nanosyn kinase panel” (2012).
# What was measured:
# [1] = molecular target: T1, Serine/threonine-protein kinase Nek9 (Homo sapiens) (UniProt Q8TD19); conditions: at 1 µM;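 note: each value is a mean percent inhibition of NEK9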
# T1 sequence (whole entry): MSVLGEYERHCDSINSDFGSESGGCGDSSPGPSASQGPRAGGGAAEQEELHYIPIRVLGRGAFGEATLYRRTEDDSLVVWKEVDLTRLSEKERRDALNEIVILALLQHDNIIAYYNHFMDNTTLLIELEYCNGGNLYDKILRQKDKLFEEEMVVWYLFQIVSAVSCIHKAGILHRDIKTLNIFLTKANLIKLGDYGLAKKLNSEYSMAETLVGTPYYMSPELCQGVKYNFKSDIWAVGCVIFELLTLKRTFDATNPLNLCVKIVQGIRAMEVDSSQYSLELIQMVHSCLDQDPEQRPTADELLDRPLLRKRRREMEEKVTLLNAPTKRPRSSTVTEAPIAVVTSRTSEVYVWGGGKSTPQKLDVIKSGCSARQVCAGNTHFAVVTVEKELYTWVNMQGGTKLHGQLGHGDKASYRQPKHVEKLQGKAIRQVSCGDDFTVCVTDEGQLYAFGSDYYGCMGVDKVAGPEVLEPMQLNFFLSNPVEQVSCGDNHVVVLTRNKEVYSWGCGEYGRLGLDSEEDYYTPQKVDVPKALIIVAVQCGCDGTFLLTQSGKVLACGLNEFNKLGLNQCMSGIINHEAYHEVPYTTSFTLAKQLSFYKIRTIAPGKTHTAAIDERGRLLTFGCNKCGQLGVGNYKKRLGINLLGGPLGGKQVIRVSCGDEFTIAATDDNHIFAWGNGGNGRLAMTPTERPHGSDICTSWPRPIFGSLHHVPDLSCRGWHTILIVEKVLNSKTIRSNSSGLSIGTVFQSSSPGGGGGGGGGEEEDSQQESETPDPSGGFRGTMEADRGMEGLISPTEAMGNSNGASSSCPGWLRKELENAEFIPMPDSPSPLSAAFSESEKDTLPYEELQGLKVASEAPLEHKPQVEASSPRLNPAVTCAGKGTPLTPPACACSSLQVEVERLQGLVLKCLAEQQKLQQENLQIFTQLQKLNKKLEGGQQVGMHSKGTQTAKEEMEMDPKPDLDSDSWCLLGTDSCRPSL
# [2] = molecular target: Serine/threonine-protein kinase PLK1 (Homo sapiens) (UniProt P53350); conditions: at 0.1 µM
# [3] = molecular target: Serine/threonine-protein kinase PLK1 (Homo sapiens) (UniProt P53350); conditions: at 1 µM
# [4] = molecular target: T2, Dual specificity protein kinase TTK (Homo sapiens) (UniProt P33981); conditions: at 0.1 µM
# T2 sequence (whole entry): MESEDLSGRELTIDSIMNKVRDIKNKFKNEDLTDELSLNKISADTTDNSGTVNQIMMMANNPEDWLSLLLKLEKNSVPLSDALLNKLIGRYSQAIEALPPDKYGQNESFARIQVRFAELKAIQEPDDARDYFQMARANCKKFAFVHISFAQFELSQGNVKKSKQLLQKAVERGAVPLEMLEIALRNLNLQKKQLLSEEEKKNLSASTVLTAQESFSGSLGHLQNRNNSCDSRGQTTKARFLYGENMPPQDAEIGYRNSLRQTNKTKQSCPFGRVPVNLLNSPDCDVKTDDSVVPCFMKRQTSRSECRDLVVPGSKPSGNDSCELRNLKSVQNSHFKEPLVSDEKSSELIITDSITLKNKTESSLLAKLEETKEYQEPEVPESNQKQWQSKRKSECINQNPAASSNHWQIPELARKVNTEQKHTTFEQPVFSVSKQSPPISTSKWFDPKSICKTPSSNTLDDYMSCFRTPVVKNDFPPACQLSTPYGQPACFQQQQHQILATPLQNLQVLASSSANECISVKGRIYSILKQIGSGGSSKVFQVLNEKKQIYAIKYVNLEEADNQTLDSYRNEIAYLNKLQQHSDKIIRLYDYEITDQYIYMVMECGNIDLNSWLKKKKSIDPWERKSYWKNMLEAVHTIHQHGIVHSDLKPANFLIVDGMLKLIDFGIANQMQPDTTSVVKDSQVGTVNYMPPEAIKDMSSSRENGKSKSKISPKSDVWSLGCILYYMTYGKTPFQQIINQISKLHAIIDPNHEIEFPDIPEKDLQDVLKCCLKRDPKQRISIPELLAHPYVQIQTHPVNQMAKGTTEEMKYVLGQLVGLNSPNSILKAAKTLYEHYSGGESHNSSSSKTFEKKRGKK
# [5] = tested on: T3, Receptor-type tyrosine-protein kinase FLT3 (Homo sapiens), P36888 [D835Y]; conditions: at 1 µM
# T3 sequence (whole entry): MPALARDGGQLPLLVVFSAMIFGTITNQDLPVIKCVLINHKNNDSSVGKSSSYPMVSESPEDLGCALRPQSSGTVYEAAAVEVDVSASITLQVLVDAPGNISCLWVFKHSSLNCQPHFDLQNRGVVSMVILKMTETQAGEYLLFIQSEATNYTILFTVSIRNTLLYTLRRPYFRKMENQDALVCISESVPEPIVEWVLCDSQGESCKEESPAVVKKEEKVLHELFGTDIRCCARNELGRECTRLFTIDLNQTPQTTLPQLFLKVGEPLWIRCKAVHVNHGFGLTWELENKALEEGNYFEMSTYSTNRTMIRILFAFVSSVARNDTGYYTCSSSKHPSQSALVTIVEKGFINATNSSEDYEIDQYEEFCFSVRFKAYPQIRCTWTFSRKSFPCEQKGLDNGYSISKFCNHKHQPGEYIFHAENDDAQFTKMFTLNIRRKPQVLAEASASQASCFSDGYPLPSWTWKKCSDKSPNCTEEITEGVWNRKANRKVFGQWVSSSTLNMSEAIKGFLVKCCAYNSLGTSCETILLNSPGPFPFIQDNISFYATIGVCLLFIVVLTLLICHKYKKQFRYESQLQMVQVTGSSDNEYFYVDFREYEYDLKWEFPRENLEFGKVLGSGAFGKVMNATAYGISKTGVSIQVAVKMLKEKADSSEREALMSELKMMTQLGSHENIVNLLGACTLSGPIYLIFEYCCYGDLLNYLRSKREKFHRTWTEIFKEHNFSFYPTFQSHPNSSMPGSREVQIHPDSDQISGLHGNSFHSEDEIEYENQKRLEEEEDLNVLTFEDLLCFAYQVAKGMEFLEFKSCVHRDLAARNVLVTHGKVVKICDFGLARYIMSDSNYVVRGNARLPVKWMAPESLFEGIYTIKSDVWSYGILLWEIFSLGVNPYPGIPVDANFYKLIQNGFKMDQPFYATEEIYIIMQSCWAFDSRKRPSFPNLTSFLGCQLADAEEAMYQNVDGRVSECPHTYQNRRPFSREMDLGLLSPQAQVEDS
# [6] = molecular target: Vascular endothelial growth factor receptor 3 (Homo sapiens) (UniProt P35916); conditions: at 0.1 µM
# [7] = molecular target: Vascular endothelial growth factor receptor 3 (Homo sapiens) (UniProt P35916); conditions: at 1 µM
# [8] = molecular target: Macrophage colony-stimulating factor 1 receptor (Homo sapiens) (UniProt P07333); conditions: at 0.1 µM
# [9] = molecular target: Macrophage colony-stimulating factor 1 receptor (Homo sapiens) (UniProt P07333); conditions: at 1 µM
# [10] = molecular target: Tyrosine-protein kinase Fyn (Homo sapiens) (UniProt P06241); conditions: at 0.1 µM
# Tyrosine-protein kinase Fyn (Homo sapiens), sequence (P06241 2-537 limits assumed): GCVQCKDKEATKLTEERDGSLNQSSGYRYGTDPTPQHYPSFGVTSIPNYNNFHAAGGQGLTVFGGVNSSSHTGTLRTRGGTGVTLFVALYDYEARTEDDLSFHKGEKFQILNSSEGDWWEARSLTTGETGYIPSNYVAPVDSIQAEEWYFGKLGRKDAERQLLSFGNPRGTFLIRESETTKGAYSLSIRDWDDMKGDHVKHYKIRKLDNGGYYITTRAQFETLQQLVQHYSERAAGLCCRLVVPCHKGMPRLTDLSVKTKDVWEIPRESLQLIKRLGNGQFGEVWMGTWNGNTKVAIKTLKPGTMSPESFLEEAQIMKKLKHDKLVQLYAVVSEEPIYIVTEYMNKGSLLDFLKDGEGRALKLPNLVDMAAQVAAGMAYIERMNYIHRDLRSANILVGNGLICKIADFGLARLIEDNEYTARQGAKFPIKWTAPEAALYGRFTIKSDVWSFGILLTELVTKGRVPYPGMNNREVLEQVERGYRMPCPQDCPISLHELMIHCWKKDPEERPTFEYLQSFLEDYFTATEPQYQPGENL
# Macrophage colony-stimulating factor 1 receptor (Homo sapiens), sequence (P07333 whole entry): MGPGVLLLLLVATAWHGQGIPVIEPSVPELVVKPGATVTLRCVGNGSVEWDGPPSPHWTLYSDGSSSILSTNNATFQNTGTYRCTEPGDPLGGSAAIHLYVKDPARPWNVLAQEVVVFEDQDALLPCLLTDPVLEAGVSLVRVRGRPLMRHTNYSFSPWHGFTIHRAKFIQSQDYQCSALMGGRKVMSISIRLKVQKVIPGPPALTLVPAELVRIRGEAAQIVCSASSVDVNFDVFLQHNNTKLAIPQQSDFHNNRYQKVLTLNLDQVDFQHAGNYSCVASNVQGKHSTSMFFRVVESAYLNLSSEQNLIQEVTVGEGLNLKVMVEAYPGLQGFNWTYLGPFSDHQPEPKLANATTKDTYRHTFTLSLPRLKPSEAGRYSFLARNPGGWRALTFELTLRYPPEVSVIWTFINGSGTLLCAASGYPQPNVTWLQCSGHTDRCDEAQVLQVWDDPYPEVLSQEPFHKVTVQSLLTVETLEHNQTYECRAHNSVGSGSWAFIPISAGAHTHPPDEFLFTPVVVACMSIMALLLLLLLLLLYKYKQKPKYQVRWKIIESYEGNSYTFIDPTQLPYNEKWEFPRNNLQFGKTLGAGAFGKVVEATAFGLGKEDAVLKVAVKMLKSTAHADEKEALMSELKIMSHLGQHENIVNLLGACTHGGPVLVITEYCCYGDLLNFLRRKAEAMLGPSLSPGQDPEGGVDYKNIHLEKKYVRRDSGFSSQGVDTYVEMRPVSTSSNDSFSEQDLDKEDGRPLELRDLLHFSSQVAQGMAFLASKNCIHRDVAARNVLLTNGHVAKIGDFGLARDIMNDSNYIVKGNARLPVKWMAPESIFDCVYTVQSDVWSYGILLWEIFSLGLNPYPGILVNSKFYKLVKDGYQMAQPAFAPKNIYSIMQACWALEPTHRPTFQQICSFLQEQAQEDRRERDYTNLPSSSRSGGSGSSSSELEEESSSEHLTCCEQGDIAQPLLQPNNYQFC
# Serine/threonine-protein kinase PLK1 (Homo sapiens), sequence (P53350 whole entry): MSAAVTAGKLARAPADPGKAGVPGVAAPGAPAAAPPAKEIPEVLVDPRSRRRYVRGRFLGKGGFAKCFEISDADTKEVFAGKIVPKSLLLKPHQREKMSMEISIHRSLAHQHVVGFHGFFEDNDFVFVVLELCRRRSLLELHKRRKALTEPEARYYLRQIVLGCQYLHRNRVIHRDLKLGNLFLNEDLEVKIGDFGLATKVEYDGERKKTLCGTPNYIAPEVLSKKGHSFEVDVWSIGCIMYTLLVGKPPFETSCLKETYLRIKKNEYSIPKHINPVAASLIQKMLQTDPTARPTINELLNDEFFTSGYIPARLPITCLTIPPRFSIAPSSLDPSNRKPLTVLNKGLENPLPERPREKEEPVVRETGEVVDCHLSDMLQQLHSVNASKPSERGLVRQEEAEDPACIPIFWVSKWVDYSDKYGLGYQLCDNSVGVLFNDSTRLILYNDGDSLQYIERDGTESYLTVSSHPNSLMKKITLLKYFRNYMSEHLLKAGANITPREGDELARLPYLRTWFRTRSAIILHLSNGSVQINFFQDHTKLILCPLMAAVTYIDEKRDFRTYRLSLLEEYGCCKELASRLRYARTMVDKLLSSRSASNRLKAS
# Vascular endothelial growth factor receptor 3 (Homo sapiens), sequence (P35916 whole entry): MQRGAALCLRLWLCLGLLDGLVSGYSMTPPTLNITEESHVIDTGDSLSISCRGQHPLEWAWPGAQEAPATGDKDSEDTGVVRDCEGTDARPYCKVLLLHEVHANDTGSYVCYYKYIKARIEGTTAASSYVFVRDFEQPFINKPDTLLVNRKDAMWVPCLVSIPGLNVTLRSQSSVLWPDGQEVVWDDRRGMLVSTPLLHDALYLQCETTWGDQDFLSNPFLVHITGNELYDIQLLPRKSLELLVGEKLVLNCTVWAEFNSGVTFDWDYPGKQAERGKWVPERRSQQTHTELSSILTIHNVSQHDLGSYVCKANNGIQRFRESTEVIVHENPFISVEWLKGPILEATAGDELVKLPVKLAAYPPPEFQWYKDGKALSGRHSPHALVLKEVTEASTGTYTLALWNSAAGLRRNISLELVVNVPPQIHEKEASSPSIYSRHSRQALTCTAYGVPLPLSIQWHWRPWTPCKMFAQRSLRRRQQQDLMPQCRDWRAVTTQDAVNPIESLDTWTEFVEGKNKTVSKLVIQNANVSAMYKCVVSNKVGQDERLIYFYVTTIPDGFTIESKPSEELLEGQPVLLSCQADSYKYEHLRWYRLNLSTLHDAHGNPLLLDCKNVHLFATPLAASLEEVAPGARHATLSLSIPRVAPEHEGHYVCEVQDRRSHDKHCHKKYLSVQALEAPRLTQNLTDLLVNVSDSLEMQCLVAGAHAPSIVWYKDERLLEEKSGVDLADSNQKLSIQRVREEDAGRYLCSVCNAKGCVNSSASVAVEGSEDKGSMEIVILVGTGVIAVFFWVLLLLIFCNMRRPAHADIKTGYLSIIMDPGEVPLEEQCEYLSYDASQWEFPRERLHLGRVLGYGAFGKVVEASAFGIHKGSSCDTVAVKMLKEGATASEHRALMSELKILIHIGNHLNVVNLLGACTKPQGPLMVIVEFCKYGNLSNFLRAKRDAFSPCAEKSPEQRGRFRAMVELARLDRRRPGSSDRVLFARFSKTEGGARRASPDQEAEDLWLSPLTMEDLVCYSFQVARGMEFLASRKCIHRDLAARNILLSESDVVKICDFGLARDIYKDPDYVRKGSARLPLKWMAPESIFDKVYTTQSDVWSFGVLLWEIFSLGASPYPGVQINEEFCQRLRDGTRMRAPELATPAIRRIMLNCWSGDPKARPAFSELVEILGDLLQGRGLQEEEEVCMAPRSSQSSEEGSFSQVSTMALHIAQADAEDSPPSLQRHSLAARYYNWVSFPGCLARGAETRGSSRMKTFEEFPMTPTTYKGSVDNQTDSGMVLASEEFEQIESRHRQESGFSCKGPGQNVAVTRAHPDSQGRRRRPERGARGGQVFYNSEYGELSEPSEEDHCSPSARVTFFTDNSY
Structure (SMILES),inhibition [1],inhibition [2],inhibition [3],inhibition [4],inhibition [5],inhibition [6],inhibition [7],inhibition [8],inhibition [9],inhibition [10]
NS(=O)(=O)c1cccc(-c2ccc3c(NC(=O)C4CC4)n[nH]c3c2)c1,2.04%,0.99%,-1.05%,-4.5%,-1.12%,2.99%,5.11%,-0.02%,2.28%,1.2%
CN1CCC(C(=O)Nc2n[nH]c3nnc(-c4ccccc4)cc23)CC1,19.2%,6.37%,4.03%,12.6%,-2.63%,2.1%,3.3%,0.38%,3.05%,0.66%
COC(=O)Nc1nc2cc(Oc3ccc(NC(=O)Nc4cccc(C(=O)O)c4)cc3)ccc2[nH]1,1.76%,0.16%,0.8%,1.59%,4.78%,,-5.74%,3.75%,8.4%,-5.06%
COc1cc2ncn(-c3cc(O[C@H](C)c4ccccc4Cl)c(C(N)=O)s3)c2cc1OC,91.6%,,,9.01%,39.6%,31.8%,81.3%,8.07%,41.9%,2%
CCn1c(-c2nonc2N)nc2c(C#CC(C)(C)O)nc(CN3CCCC3)cc21,3.04%,-0.39%,-1.2%,1.71%,0.63%,0.61%,5.17%,-0.03%,2.57%,2.94%
COc1ccc(COc2ccc(Cc3cnc(N)nc3N)cc2OC)cc1,-4.1%,0.21%,3.71%,-2.66%,-1.91%,-2.95%,-0.86%,,,0.22%
CS(=O)(=O)CCNCc1ccc(-c2ccc3ncnc(Nc4ccc(OCc5ccccc5)c(Cl)c4)c3c2)o1,4.02%,2.44%,2.99%,4.06%,-0.19%,3.02%,2.54%,-2.83%,10%,2.44%
COc1ccc2cc(-c3c(-c4ccncc4)nc(-c4ccc([S+](C)[O-])cc4)n3C)ccc2c1 (centres undefined),0.29%,1.98%,4.45%,4.12%,5.59%,1.55%,0.4%,-0.21%,-0.69%,3.05%
Cc1nn(C)c2cc(N(C)c3ccnc(Nc4cccc(S(N)(=O)=O)c4)n3)ccc12,13.1%,2.85%,3.39%,13%,11.9%,15.6%,62.9%,75.5%,93.9%,4.56%
Cn1cc(C=C2C(=O)Nc3cccnc32)c2ccccc21,4.67%,2.71%,1.58%,9.66%,77.5%,4.88%,30.3%,6.48%,30.9%,4.64%
COc1cc(C)c(NC(=O)CN(C)C)cc1Nc1nc(Nc2cccc(F)c2C(N)=O)c2cc[nH]c2n1,2.11%,70.5%,92.2%,24.2%,4.71%,-3.04%,1.77%,3.71%,26.6%,1.54%
CCN1CCC(CC(=O)Nc2n[nH]c3nc(-c4cccs4)c(Br)cc23)CC1,0.2%,-3.36%,-3.47%,-6.26%,10.7%,1.17%,2.51%,-2.02%,0.93%,-0.42%
CCn1c(-c2nonc2N)nc2c(N3CCCC3)nccc21,1.67%,1.87%,-0.08%,9.05%,-4.08%,2.79%,3.38%,-0.51%,0.02%,-0.01%
CC1=C(C(=O)Nc2ccc3[nH]ncc3c2)C(c2ccc3ccccc3c2)CC(=O)N1 (centres undefined),2.05%,2.98%,1.98%,5.26%,1.5%,1.27%,3.27%,7.17%,2.62%,2%
Cc1cc(O)cc(C)c1/C=C/c1cncc(-c2nn[nH]n2)c1,8.64%,3.41%,4.38%,7.11%,-0.25%,-9.76%,,8.02%,36.1%,3.99%
O=C1NC(=O)C(c2ccccc2Cl)=C1Nc1cccc(O)c1,-5.12%,3.44%,3.38%,2.7%,3.87%,3.25%,3.79%,-1.08%,2.71%,1.1%
Fc1cccc(COc2ccc(Nc3ncnc4sc(-c5cccs5)cc34)cc2Cl)c1,2.21%,1.64%,2.97%,2.43%,4.36%,3.77%,3.65%,0.1%,11.2%,1.11%
CCn1c(-c2nonc2N)nc2cnc(Oc3cccc(NC(=O)c4ccc(OCCN5CCOCC5)cc4)c3)cc21,17%,4.54%,2.83%,10.3%,-0.53%,-0.39%,0.92%,1.4%,2.86%,1.07%
NC(=O)c1ccc(-c2nc(-c3ccccn3)c(-c3ccc4c(c3)OCO4)[nH]2)cc1,6.43%,5.18%,2.1%,6.47%,1.63%,0.44%,-0.31%,1.36%,2.49%,1.15%
COc1ccccc1Nc1ncc(-c2ccccc2)o1,5.41%,4.91%,4.18%,10.2%,25.5%,3.38%,9.85%,12%,53.5%,4.02%
Nc1nc(-c2ccc3c(c2)C(=Cc2cc(Br)c(O)c(Br)c2)C(=O)N3)cs1,8.59%,0.43%,3.62%,2.39%,3.47%,4.68%,6.47%,-1.81%,2.56%,-0.03%
COc1cc2ncn(-c3cc(OCc4ccccc4C(F)(F)F)c(C(N)=O)s3)c2cc1OC,58.7%,93.4%,96.3%,7.82%,14.5%,6.89%,53.1%,,,-0.99%
CC1=C(C(=O)Nc2ccc3[nH]ncc3c2)C(c2ccc(Cl)c(Cl)c2)CC(=O)N1 (centres undefined),3.13%,2.57%,1.43%,2.15%,0.84%,-2.61%,1%,-0.52%,1.97%,1.91%
CC(=O)Nc1cccc(C#Cc2cncnc2Nc2ccc(OCc3cccc(F)c3)c(Cl)c2)n1,2.5%,-3.77%,-3.29%,-1.68%,2.36%,-1.2%,-2.96%,0.5%,-0.39%,1.08%
CNC(=O)c1cncc(/C=C/c2c(Cl)cccc2Cl)c1,5.75%,3.89%,7.28%,17%,-3.57%,-7.73%,,7.17%,41.1%,0.89%
NS(=O)(=O)c1ccc(N/N=C2\C(=O)Nc3ccc(C(=O)NCCc4c[nH]cn4)cc32)cc1,10.4%,5.66%,10.8%,37.9%,48%,6.93%,26.4%,,15.4%,3.46%
Nc1nc(-c2ccccn2)c(-c2ccc3ncccc3n2)s1,6.84%,2.47%,2.12%,4.02%,8.59%,1.06%,2.46%,2.04%,4.58%,-1.79%
Cc1ccc(NC(=O)c2ccnc(N3CCCC3)c2)cc1-c1ccc(C(=O)NCC2CC2)cc1,6.52%,3.7%,4.57%,15.4%,1.51%,-7.96%,,1.57%,2.74%,-2.42%
